Assay results published in PubChem BioAssay AID763 (NMMLSC, 2007).
Values without a mark were called inactive. No rule for the calls is given here.

biological target: fMet-Leu-Phe receptor (Homo sapiens) (UniProt P21462); experiment: human FPR1 ligand displacement single-point test – cell-based, single concentration, selectivity assay for FPRL1 ligand SAR project, SAR follow-up (AID 763); conditions: FPR1-expressing cells, fluorescent ligand binding inhibition, stronger effect = higher value; at 5.4 µM unless noted
Sequence (P21462 whole entry, looked up): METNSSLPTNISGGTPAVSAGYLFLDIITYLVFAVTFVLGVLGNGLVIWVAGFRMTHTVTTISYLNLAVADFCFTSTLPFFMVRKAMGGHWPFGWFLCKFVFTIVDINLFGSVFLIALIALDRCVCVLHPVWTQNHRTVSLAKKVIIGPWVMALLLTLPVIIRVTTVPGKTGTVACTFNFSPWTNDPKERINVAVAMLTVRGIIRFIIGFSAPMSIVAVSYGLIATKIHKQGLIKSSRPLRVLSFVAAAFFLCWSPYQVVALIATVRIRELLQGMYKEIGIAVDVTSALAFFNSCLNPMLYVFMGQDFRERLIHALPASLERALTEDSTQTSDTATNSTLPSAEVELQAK

SMILES | inhibition
COc1ccccc1-c1cc(C(F)(F)F)nc(N2CCN(c3ccccc3OC)CC2)n1 | -2.2% [at 5 µM]
N#Cc1cc(-c2ccccc2)nc(N2CCN(c3ccccc3)CC2)n1 | -6% [at 6.5 µM]
FC(F)(F)c1cc(-c2ccccc2)nc(N2CCN(c3cccc(Cl)c3)CC2)n1 | -2.5% [at 5.3 µM]
CCOC(=O)N1CCN(c2nc(-c3cccc(Cl)c3)c3c(n2)-c2ccccc2OC3)CC1 | 3.2% [at 4.9 µM]
CC(C)(C)OC(=O)N1CCN(c2nc(-c3ccccc3Cl)c3cc(Br)ccc3n2)CC1 | 8.5% [at 4.4 µM]
CC(C)(C)OC(=O)N1CCN(c2nc(-c3ccccc3)c3ccccc3n2)CC1 | -1.7% [at 5.7 µM]
Fc1ccc(-c2cc(C(F)(F)F)nc(N3CCN(c4ccccc4)CC3)n2)cc1 | -1% [at 5.5 µM]
COc1ccc(-c2cn3cccnc3n2)cc1NC(=O)CCC1CCCCC1 | -4.2% [at 5.9 µM]
CCCC(CCC)C(=O)Nc1cc(-c2cn3cccnc3n2)ccc1OC | -2% [at 6.1 µM]
CCOc1ccc(C(=O)Nc2cc(-c3cn4cccnc4n3)ccc2OC)cc1 | -6.6% [at 5.7 µM]
O=C(c1ccccc1)N1CCN(c2nc(-c3ccccc3)c3ccccc3n2)CC1 | 1.8% [at 5.6 µM]
Cc1ccc(-c2cn3cccnc3n2)cc1NC(=O)C(C)C | 3.7% [at 7.6 µM]
O=C(O)CCCC(=O)N1CCN(c2nc(-c3ccccc3Cl)c3cc(Br)ccc3n2)CC1 | 1.9% [at 4.3 µM]
